# Counter-ions that a name gives are not always drawn.
# How the values were obtained:
# Conditions in all cases: treatment time: 24 h
# [1] = test system: HepG2-CANX-COX4; experiment: lowest phenotypically active concentration; higher = less potent
# Procedure, shortened: (§1)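 Fifteen gene-edited A549, HepG2 and WPMY1 reporter lines (BFP segmentation plus GFP and RFP/FusionRed markers) were treated at 0.3, 1, 3 or 9 µM for 24 h, four wells each, then imaged live. Live-cell features per well were normalised to DMSO control wells. Deviation required ≥3 of 4 wells beyond the 95th percentile of DMSO Euclidean distances, and reproducibility required median replicate Pearson correlation above the 95th percentile of non-replicates. Phenotypic activity needed both criteria.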
# [2] = test system: HepG2-GM130-SQSTM1; experiment: as above
# Procedure, shortened: as §1
# [3] = test system: HepG2-TUBA1B-RELA; experiment: as above
# Procedure, shortened: as §1
# [4] = test system: WPMY1-GM130-SQSTM1; experiment: as above
# Procedure, shortened: as §1
# [5] = test system: A549-CANX-COX4; experiment: phenotypically active (imaging signature differs from DMSO and reproducible) at any of 0.3-9 uM (binary (1 = active, 0 = inactive)); higher = active
# Procedure, shortened: as §1
# [6] = test system: A549-TP53BP1-CLTA; experiment: as above
# Procedure, shortened: as §1
# [7] = test system: HepG2-ACTB-RAB5A; experiment: as above
# Procedure, shortened: as §1
# [8] = test system: HepG2-CANX-COX4; experiment: as above
# Procedure, shortened: as §1
# [9] = test system: HepG2-GM130-SQSTM1; experiment: as above
# Procedure, shortened: as §1
# [10] = test system: HepG2-TP53BP1-CLTA; experiment: as above
# Procedure, shortened: as §1
# [11] = test system: HepG2-TUBA1B-RELA; experiment: as above
# Procedure, shortened: as §1
# [12] = test system: WPMY1-ACTB-RAB5A; experiment: as above
# Procedure, shortened: as §1
# [13] = test system: WPMY1-CANX-COX4; experiment: as above
# Procedure, shortened: as §1
# [14] = test system: WPMY1-GM130-SQSTM1; experiment: as above
# Procedure, shortened: as §1
# [15] = test system: WPMY1-TP53BP1-CLTA; experiment: as above
# Procedure, shortened: as §1
# [16] = test system: WPMY1-TUBA1B-RELA; experiment: as above
# Procedure, shortened: as §1
# [17] = test system: A549-ACTB-RAB5A; experiment: as above
# Procedure, shortened: as §1
# [18] = test system: A549-GM130-SQSTM1; experiment: as above
# Procedure, shortened: as §1
# [19] = test system: A549-TUBA1B-RELA; experiment: as above
# Procedure, shortened: as §1
# [20] = test system: A549-GM130-SQSTM1; experiment: lowest phenotypically active concentration; higher = less potent
# Procedure, shortened: as §1
Structure (SMILES),lowest phenotypically active concentration [1] [µM],lowest phenotypically active concentration [2] [µM],lowest phenotypically active concentration [3] [µM],lowest phenotypically active concentration [4] [µM],phenotypically active [5],phenotypically active [6],phenotypically active [7],phenotypically active [8],phenotypically active [9],phenotypically active [10],phenotypically active [11],phenotypically active [12],phenotypically active [13],phenotypically active [14],phenotypically active [15],phenotypically active [16],phenotypically active [17],phenotypically active [18],phenotypically active [19],lowest phenotypically active concentration [20] [µM]
CC(C)C[C@H]1C(=O)N2CCC[C@H]2[C@]2(O)O[C@](NC(=O)[C@@H]3C=C4c5cccc6[nH]c(Br)c(c56)C[C@H]4N(C)C3)(C(C)C)C(=O)N12 [bromocriptine],9,9,9,9,0 (inactive),1 (active),1 (active),1 (active),1 (active),1 (active),1 (active),0 (inactive),0 (inactive),1 (active),1 (active),0 (inactive),–,–,–,–
N#Cc1c(Oc2cccc(OS(=O)(=O)CCCC(F)(F)F)c2)cccc1C(F)(F)F,–,9,–,–,0 (inactive),0 (inactive),0 (inactive),0 (inactive),1 (active),0 (inactive),0 (inactive),0 (inactive),0 (inactive),0 (inactive),0 (inactive),0 (inactive),0 (inactive),0 (inactive),0 (inactive),–
C[C@@H](CO)NC(=O)[C@@H]1C=C2c3cccc4[nH]cc(c34)C[C@H]2N(C)C1 [Ergobasine],–,9,–,9,0 (inactive),1 (active),0 (inactive),0 (inactive),1 (active),0 (inactive),0 (inactive),0 (inactive),1 (active),1 (active),1 (active),0 (inactive),0 (inactive),1 (active),0 (inactive),9
O=C1CCCN1CC#CCN1CCCC1 [Oxotremorine sesquifumarate],–,–,–,–,0 (inactive),0 (inactive),0 (inactive),0 (inactive),0 (inactive),0 (inactive),0 (inactive),0 (inactive),0 (inactive),0 (inactive),0 (inactive),0 (inactive),–,–,–,–
CCCN1C[C@H](CSC)C[C@@H]2c3cccc4[nH]cc(c34)C[C@H]21 [pergolide],–,–,–,9,0 (inactive),0 (inactive),0 (inactive),0 (inactive),0 (inactive),0 (inactive),0 (inactive),0 (inactive),0 (inactive),1 (active),0 (inactive),0 (inactive),0 (inactive),0 (inactive),0 (inactive),–
C[C@@H]1NCCc2cc(O)c(O)cc21 [Salsolinol hydrobromide],–,–,–,9,0 (inactive),0 (inactive),0 (inactive),0 (inactive),0 (inactive),0 (inactive),0 (inactive),0 (inactive),0 (inactive),1 (active),0 (inactive),0 (inactive),0 (inactive),0 (inactive),0 (inactive),–
CN1[C@@H]2CC[C@H]1C[C@@H](OC(=O)[C@H](CO)c1ccccc1)C2 [Hyoscyamine (L)],–,–,–,–,0 (inactive),–,0 (inactive),0 (inactive),0 (inactive),–,0 (inactive),0 (inactive),0 (inactive),0 (inactive),–,0 (inactive),0 (inactive),0 (inactive),0 (inactive),–
C[C@]1(C(=O)O)CCC[C@]2(C)c3cc(O)ccc3CC[C@@H]12 [Podocarpic acid],–,–,–,–,0 (inactive),0 (inactive),0 (inactive),0 (inactive),0 (inactive),0 (inactive),0 (inactive),0 (inactive),0 (inactive),0 (inactive),0 (inactive),0 (inactive),–,–,–,–
C/C=C(/C)C(=O)O[C@H]1CC[C@@]2(C)[C@@H]3CC[C@H]4[C@]5(O)C[C@H](O)[C@@]6(O)[C@@H](CN7C[C@@H](C)CC[C@H]7[C@@]6(C)O)[C@]5(O)C[C@@]42O[C@]13O [Veratrine],–,–,9,–,0 (inactive),0 (inactive),0 (inactive),0 (inactive),0 (inactive),0 (inactive),1 (active),0 (inactive),0 (inactive),0 (inactive),0 (inactive),0 (inactive),0 (inactive),0 (inactive),0 (inactive),–
CN1C[C@H](CO)C=C2c3cccc4[nH]cc(c34)C[C@H]21 [Lysergol],–,–,–,9,0 (inactive),0 (inactive),0 (inactive),0 (inactive),0 (inactive),0 (inactive),0 (inactive),0 (inactive),0 (inactive),1 (active),0 (inactive),0 (inactive),0 (inactive),0 (inactive),0 (inactive),–
O=C1NC(=S)N(c2cccc(Br)c2)C(=O)/C1=C/c1ccco1,9,9,9,3,0 (inactive),0 (inactive),0 (inactive),1 (active),1 (active),0 (inactive),1 (active),1 (active),1 (active),1 (active),1 (active),1 (active),0 (inactive),0 (inactive),1 (active),–
Cc1sc2c(c1C)C(c1ccc(Cl)cc1)=N[C@H](CC(=O)OC(C)(C)C)c1nnc(C)n1-2,9,9,–,9,0 (inactive),0 (inactive),1 (active),1 (active),1 (active),0 (inactive),0 (inactive),0 (inactive),0 (inactive),1 (active),0 (inactive),1 (active),0 (inactive),0 (inactive),0 (inactive),–
"BrC1C(Br)C(Br)C(Br)C(Br)C1Br (centres undefined) [1,2,3,4,5,6-Hexabromocyclohexane]",–,9,–,–,0 (inactive),0 (inactive),0 (inactive),0 (inactive),1 (active),0 (inactive),0 (inactive),0 (inactive),0 (inactive),0 (inactive),0 (inactive),0 (inactive),0 (inactive),0 (inactive),0 (inactive),–
N[C@@H]1C[C@H]1c1cc(F)cc(F)c1OCc1ccccc1,–,–,–,9,0 (inactive),0 (inactive),0 (inactive),0 (inactive),0 (inactive),0 (inactive),0 (inactive),1 (active),0 (inactive),1 (active),1 (active),0 (inactive),0 (inactive),0 (inactive),0 (inactive),–
CC[C@@H](CO)NC(=O)[C@@H]1C=C2c3cccc4c3c(cn4C)C[C@H]2N(C)C1 [methysergide],–,–,–,–,0 (inactive),0 (inactive),0 (inactive),0 (inactive),0 (inactive),0 (inactive),0 (inactive),0 (inactive),0 (inactive),0 (inactive),0 (inactive),0 (inactive),0 (inactive),1 (active),0 (inactive),9
O=C1C=C2C=C[C@@H]3C[C@@]2(O1)[C@H]1CCCCN31 [Securinine],–,9,–,–,0 (inactive),0 (inactive),0 (inactive),0 (inactive),1 (active),0 (inactive),0 (inactive),0 (inactive),0 (inactive),0 (inactive),0 (inactive),1 (active),0 (inactive),0 (inactive),0 (inactive),–
c1ccc([C@@H]2C[C@H]2NC2CCNCC2)cc1 [GSK LSD 1 dihydrochloride],–,–,–,9,0 (inactive),0 (inactive),0 (inactive),0 (inactive),0 (inactive),0 (inactive),0 (inactive),0 (inactive),0 (inactive),1 (active),0 (inactive),0 (inactive),0 (inactive),0 (inactive),0 (inactive),–
C[C@H](N)Cc1ccccc1 [dextroamphetamine],–,–,–,–,0 (inactive),–,0 (inactive),0 (inactive),0 (inactive),–,0 (inactive),0 (inactive),0 (inactive),0 (inactive),–,0 (inactive),1 (active),1 (active),1 (active),3
CN1[C@@H]2CC[C@H]1C[C@@H](OC(=O)C(CO)c1ccccc1)C2 (some centres undefined) [Atropine sulfate monohydrate],–,–,–,–,0 (inactive),–,0 (inactive),0 (inactive),0 (inactive),–,0 (inactive),0 (inactive),0 (inactive),0 (inactive),–,0 (inactive),0 (inactive),0 (inactive),0 (inactive),–
COc1cc2c(cc1O)C[C@H]1c3c(cc(O)c(OC)c3-2)CCN1C [Boldine],–,–,–,1,0 (inactive),0 (inactive),1 (active),0 (inactive),0 (inactive),0 (inactive),0 (inactive),0 (inactive),0 (inactive),1 (active),0 (inactive),0 (inactive),0 (inactive),1 (active),1 (active),9
